In the supplement of paper PMC10941209 one finds parasite survival data, which are given here for 40 compounds.

A number with no mark means an inactive call.

For the assay, the system named is Toxoplasma gondii RH 2F1 tachyzoites (intracellular in HFF). The assay is described as follows: parasite survival relative to DMSO control; higher = less antiparasitic activity, active = 20 or less. The conditions noted are these: 1 µM; 72 h. The gist of the method:
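Parasite survival was taken as the CPRG signal relative to DMSO-treated infected wells, given as a percentage. To obtain it, HFF cells (5 × 10^3 cells/well, 96-well plates) were infected for 3 h in D2 medium with 5 × 10^3 β-galactosidase-expressing Toxoplasma gondii RH-2F1 tachyzoites, then exposed to compound at 1 μM for 72 h at 37°C in 5% CO2. Absorbance at 570 nm was measured 30 min after CPRG was added to lysed cells, and 2 or more biological replicates were run.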
Regarding `Cc1ncc([N+](=O)[O-])n1CC(C)O` (stereo not given), the parasite survival was 48.2%.
For `O=C(c1ccccc1)N1CCN(c2ccccc2NC(=O)C(Cl)(Cl)Cl)CC1` the value was 63.4%.
Under `Oc1cccc(C(Nc2nccs2)c2ccc3cccnc3c2O)c1` (stereo not given) stands 2.96% (active).
As for `O=C(c1nc2c(C(F)(F)F)cc(C3CC3)cn2c1Cl)N1CCN([C@H]2CC[C@H](O)CC2)C(=O)C1`, the parasite survival is 21.1%.
For `Cc1[nH]c2ccccc2c1CCNCc1ccc(/C=C/C(=O)NO)cc1` the value was 4.12% (active); for `COc1cc(C)c2c(Oc3cccc(C(F)(F)F)c3)c(OC)cc(NC(C)CCCN)c2n1` (stereo not given), 27.2%; for `CN1CCN(Cc2ccc(-c3cnc4[nH]cc(-c5ccc6[nH]ccc6c5)c4c3)cc2)CC1`, 7.23% (active).
For `Nc1nnc(-c2ccc(Cl)cc2)s1` the value was 59.9%; for `CC(=N)N1CC[C@H](SC2=C(C(=O)O)N3C(=O)[C@@H]([C@@H](C)O)[C@H]3C2)C1`, 53.7%; for `Fc1ccc2c(/C=C/c3cccnc3)c[nH]c2c1`, 29.1%.
As for `NC(=S)N/N=C/c1ncccc1N`, the parasite survival was 37.3%.
Under `C[C@H]1COc2c(N3CCN(C)CC3)c(F)cc3c(=O)c(C(=O)O)cn1c23` stands 51.4%; under `C[C@H](NC(CC(=O)c1ccccc1C(F)(F)F)C(=O)O)c1ccccc1` (stereo not given in full), 63%; under `O=C1[C@H](CC[C@H](O)c2ccc(F)cc2)[C@@H](c2ccc(O)cc2)N1c1ccc(F)cc1`, 91.5%.
`O=C(CSc1nnc(Br)n1-c1ccc(C2CC2)c2ccccc12)Nc1ccc(C(=O)O)cc1Cl`: the parasite survival is 61%.
For `CC(C)C(=O)N[C@H]1[C@H]([C@H](O)[C@H](O)CO)OC(C(=O)O)=C[C@@H]1N=[N+]=[N-]` the value was 72.6%; for `Cc1cc(C)n(O)c(=O)c1`, 49.3%.
For `O=C(CC1Sc2ncnn2C1=O)Nc1ccc(Br)cc1` (stereo not given) the value was 28.1%.
Under `O=C(NC(=O)N1CCCc2ccccc21)c1ccc(Cl)cc1Cl` stands 55.9%; under `O=C(N[C@H](Cc1cccc2ccccc12)C(=O)NCCc1c[nH]cn1)C1Cc2ccccc2C1`, 33.7%; under `CCCCCc1ccc(C(=O)NCCn2cc(CCCCCc3c[nH]c(N)n3)nn2)cc1`, 67.5%.
Consider `CCc1cc(O)c(Oc2cccnc2N)cc1F`, for which the parasite survival is 44.6%.
For `CCCC1(C2CC2)c2cc(Cl)ccc2NC(=O)N1C` (stereo not given) the value was 70.4%; for `O=C(Nc1ncc(Cc2cccc3ccccc23)s1)C1CCCCC1`, 25.3%; for `Nc1nc(=O)c(Br)c(-c2ccccc2)[nH]1`, 75.4%.
For the compound `Nc1nc(-c2ccccc2)nc2[nH]nc(Nc3ccc(C(F)(F)F)cc3)c12`, the parasite survival was 35.1%.
Under `Cn1c2ccccc2c(=O)c2c(O)cccc21` stands 49.5%; under `CCc1cc(Cc2cnc(N)nc2N)cc2c1N(C)CCC2C` (stereo not given), 45.2%.
Under `O=C1NC(=O)C(Br)=C1Br` stands 35.2%; under `O=C(NC1CCCc2c1[nH]c1ccc(Cl)cc21)c1ccccn1` (stereo not given), 63.8%; under `CC(C)(C)c1ccc(C(=O)NC(=O)N2CCCc3ccccc32)cc1`, 49.9%.
For `Oc1ccc2[nH]c(-c3ccccc3)nc2c1` the value was 66.2%; for `Cc1cccc(CC(=O)N[C@H]2CCOC2=O)c1`, 38.3%; for `NC(=O)c1nccn([C@@H]2O[C@H](CO)[C@@H](O)[C@H]2O)c1=O`, 59.3%.
On to `Oc1c(C(Nc2nc3ccccc3s2)c2ccc(OC(F)F)cc2)ccc2cccnc12` (stereo not given), for which the parasite survival is 4.28% (active).
As to `OCCCCn1cnc2c(O)nc(NCc3ccc(Cl)c(Cl)c3)nc21`, the parasite survival is 59.7%.
Under `Cn1cncc1[C@@](N)(c1ccc(Cl)cc1)c1ccc2c(c1)c(-c1cccc(Cl)c1)cc(=O)n2C` stands 59.1%; under `COc1cc(C(C)(C)CCCC(C)C)cc(OC)c1OC`, 36.9%.
For `CCCCCCCCC(CP(=O)(O)C(C)N)C(=O)O` (stereo not given) the value was 62.7%; for `Cc1cc(NS(=O)(=O)c2ccc(-c3ccc(F)cc3F)cc2)no1`, 55%.
